MCF10A rereplic = induces DNA re-replication in MCF 10a normal breast cells; MCF 10A DNA re-replication, Hoechst nuclear intensity, 48 h; Potency, µM (titrated, usually from 46.1 µM), usual class: activators; hit rate 2.9% among 350,000; AID 624296; also: nearly all actives have a fitted effect of over 50% in size
SW480 rereplic = inducers of DNA re-replication in SW480 colon cancer cells | SW480 DNA re-replication, Hoechst DNA content imaging, 48 h | Potency, µM (series often up to 46.1 µM), hits mostly activators | hit rate 1.8% among 340,000 | AID 624297; also: nearly all actives have a fitted effect of over 55% in size
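Compounds, transferred as 23 nL by pin tool, were incubated with cells for 48 hr; DNA content per nucleus was then quantified by Hoechst staining and fluorescence plate imaging.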
BCR signal inh = chronic active BCR signaling inhibition; Potency, µM (doses to about 46.1 µM), usual class: inhibitors; hit rate 0.05% among 340,000; ABC-DLBCL IkBa-CBG/CBR reporter, luminescence ratio, 4 h; active = well fitted inhibition curve with a large enough effect in the signal ratio, with a control signal flat, not every such curve was filed as active; inconclusive = small, poorly fitted or top-dose-only effect, or effect the other way, or a change in a side signal; the % refers to the signal ratio
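Compounds up to 46 uM were incubated four hours with TMD8 cells whose green CBG68 luciferase is fused to IkappaBalpha; red CBR luminescence normalised the signal, and concentration-effect curves were fitted to fusion, red and ratio data.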
Gal4-VP16 FLuc = inhibits Gal4-VP16 luciferase reporter, ROR gamma counter-screen; Drosophila S2 Gal4-VP16 UAS-luciferase, luminescence, 20 h; Potency, µM (doses to about 53.6 µM), most hits filed as inhibitors; hit rate 3.5% among 310,000; AID 2546;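 also: Gal4-VP16 expression switched on by copper sulfate through the metallothionein promoter; nearly all actives have a fitted effect of over 50% in size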
RORg inh = ROR gamma (mouse) transcription inhibition; P51450; Drosophila S2 Gal4-RORgamma UAS-luciferase reporter, 20 h; Potency, µM (series often up to 53.6 µM), most hits filed as inhibitors; hit rate 5.4% among 310,000; AID 2551; also: nearly all actives have a fitted effect of over 60% in size
Target sequence (P51450 whole entry, looked up, the tested form may be a part): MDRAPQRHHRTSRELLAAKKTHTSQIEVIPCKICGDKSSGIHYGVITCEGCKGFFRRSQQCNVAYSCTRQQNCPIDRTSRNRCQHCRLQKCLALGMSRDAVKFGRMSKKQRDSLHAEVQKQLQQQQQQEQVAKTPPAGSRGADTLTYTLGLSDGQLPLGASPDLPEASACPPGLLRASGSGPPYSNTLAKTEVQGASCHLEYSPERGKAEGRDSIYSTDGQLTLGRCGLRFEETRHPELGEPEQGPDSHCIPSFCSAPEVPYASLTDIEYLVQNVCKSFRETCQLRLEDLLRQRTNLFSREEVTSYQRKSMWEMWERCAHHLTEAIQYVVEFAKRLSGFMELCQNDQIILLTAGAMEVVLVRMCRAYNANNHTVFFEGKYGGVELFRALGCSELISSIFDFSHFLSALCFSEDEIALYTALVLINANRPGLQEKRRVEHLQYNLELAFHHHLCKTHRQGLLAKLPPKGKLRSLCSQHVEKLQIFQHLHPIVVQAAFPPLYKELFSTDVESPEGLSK
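Read-out: Photinus luciferase luminescence; inhibitors lower reporter signal. Insect Schneider cells with Gal4-ROR gamma fusion under metallothionein promoter, UAS reporter; 700 uM final copper sulfate induction, 20 hr, ambient temperature.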
Giardia kill = kills Giardia lamblia; hit rate 0.15% among 340,000; Giardia lamblia trophozoite viability; activity change, % at 7.66 µM, hits read low; AID 540267; in the data active = activity change below about -80%; inconclusive = between about -30% and that limit;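 also: parasites exposed to compound for two days anaerobically before the ATP read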
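Trophozoite viability was measured as ATP-dependent luminescence, read 15-30 min after reagent addition. Before that, parasites at 100 cells/well were exposed to compounds for 48 h, anaerobically, at 37 deg C.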
Numbers stand for hits; . = inactive; ? = inconclusive; / = not tested or not shown; [ ] = remark or other dose. Only some compounds are listed: those with a hit (about 8.3% of all), similar ones and a draw of the others. Unless noted, calls follow the shape of the dose curve; as a rule, active = well fitted curve in the direction sought with a large enough effect; inconclusive = small, poorly fitted or top-dose-only effect, or another doubt; inactive = no such curve, though single readings can be large; an effect the other way counts as inactive or inconclusive.

SMILES	MCF10A rereplic	SW480 rereplic	BCR signal inh	Gal4-VP16 FLuc	RORg inh	Giardia kill
Cc1ccc(/C=N/NC(=O)C(=O)N/N=C/c2ccc(C)o2)o1	.	.[1.84 µM]	.	.	.	.
CCOC(=O)c1sc(NC(=O)c2cc(-c3ccccc3C)nc3ccccc23)c(C#N)c1C	2.6µM	.	?	8.9µM	8.9µM	.
COc1cccc(-c2nnc(SCC(=O)Nc3cc(C)on3)o2)c1	?	.	?	.	13µM	.
CCn1c(C)nnc1SCC(=O)Nc1cccc(Cl)c1	.	14.6µM	.	.	.	.
COCCNc1oc(/C=C/c2ccccc2OC)nc1S(=O)(=O)c1ccccc1	21µM	?	.	.	?	.
N=c1sc2ccccc2n1-c1ccccc1	?	?	?	.	.	.
Cc1ccc(S(=O)(=O)Nc2ccccc2N2CCOCC2)cc1	?	?	.	.	.	.
S=C(Nc1ccc(Cl)cc1)NC1CC2CCCC(C1)N2C1CCCC1 (stereo not drawn)	?	23.1µM	.	.	.	.
Cc1ccc2nc(NS(=O)(=O)c3cn(C)nc3C)sc2c1	.	.	?	11µM	14µM	.
O=[N+]([O-])c1ccc(N2CCCCC2)c(-c2nn[nH]n2)c1	.	.	.	.	.	.
Cc1ccc(NC(=O)Cn2c(O)c(N=NS(=O)(=O)c3ccc(C)cc3)c3ccccc32)cc1	21µM	?	.	.	?	.
CCCOc1ccc(C(=O)c2ccccc2C(=O)OC2CCOC2=O)cc1OCCC (stereo not drawn)	?	.	.	/	/	.
Cc1cc(Br)ccc1SCC(=O)OC/C(O)=C(\C#N)c1nc2ccccc2[nH]1	.	.	.	?	.	.
CCC(C)(C)c1ccc(OCCCC[n+]2cccc(C)c2C)c(C(C)(C)CC)c1	.	.	?	11µM	?	.
COc1cccc(C(=O)NC2CCN(CC(=O)Nc3c(C)cc(C)cc3C)CC2)c1	/	/	?	13µM	?	/
CC/C(=C/c1ccccc1)c1cccc2[nH]c3c(OC)cccc3c12	21µM	.	?	.	.	.
COc1ccc(-c2cc(C3CC3)nc3sc(C#N)c(N)c23)cc1	3.7µM	13µM	?	.[0.365 µM]	.	.
COc1ccc(CCNC(=O)COC(=O)c2ccccc2NCCO)cc1OC	.	?	.	/	/	.
N#CCC(=O)Nc1sc2c(c1C(N)=O)CCCC2	23µM	.	?	.	?	.
COCCNC(=S)N/N=C(\C)CCc1ccc2c(c1)OCO2	.	?	20µM	10µM	4.5µM	.
COc1ccccc1Nc1cc2cc(Br)ccc2c(=O)[nH]1	20.6µM	?	/	/	/	.
Cc1ccccc1C(=O)NNC(=S)NC(=O)c1cccnc1	.	.	?	?	11.2µM	.
O=C(c1ccccc1)N1N=C(C(F)(F)F)CC1(O)c1ccc(F)cc1 (stereo not drawn)	.	.	?	?	20µM	.
CCc1nc(Sc2nnnn2-c2ccccc2)c2c3c(sc2n1)CCCC3	18µM	?	.	.	.	.
Cc1cc(NC(c2ccc(Cl)cc2)c2ccc3cccnc3c2O)no1 (stereo not drawn)	?	?	?	2µM	0.79µM	.
SMILES	MCF10A rereplic	SW480 rereplic	BCR signal inh	Gal4-VP16 FLuc	RORg inh	Giardia kill
Cc1nc2ccccc2n1CC(=O)NCCN1CCOCC1	.	.	.	.	.	.
COc1ccc(Cc2n[nH]c(=S)n2-c2ccc3c(c2)OCCO3)cc1	.	.	.	.	8.9µM	.
COc1cccc(C(=O)O/N=C(\N)Cc2ccc(Cl)cc2)c1	.	.	.	13µM	.	.
CCN(Cc1ccccc1)c1ccc(/C=N/NC(=O)c2cccc(S(=O)(=O)N3CCOCC3)c2)cc1	?	.	.	7.9µM	6.3µM	.
S=c1[nH]nc(-c2ccccc2)n1/N=C/C=C/c1ccco1	.	.	.	3.2µM	2.8µM	.
N=c1c(C(=O)NC2CCCC2)cc2c(=O)n3ccccc3nc2n1CC1CCCO1 (stereo not drawn)	?	?	.	.	.	.
CCCC(C(=O)Nc1ccc(S(=O)(=O)N2CCCC2)cc1)c1ccccc1 (stereo not drawn)	.	?	.	/	/	.
CC(/C=N/NC(=O)c1cc(-c2ccc(Cl)cc2)nc2ccccc12)=C\c1ccco1	0.65µM	5.2µM	?	.	.	.
Cc1cccc(-n2c(Cc3ccccc3)n[nH]c2=S)c1	.	.	.	14µM	4µM	.
Cc1ccc(S(=O)(=O)NNC(=S)NCCc2ccccc2)cc1	.	.	.	?	11µM	.
Nc1nc2c(s1)CCc1ccccc1-2	.	.	.	.	.	.
C[C@H](NC(=O)c1[nH]cnc1C(=O)Nc1ccc(CNC(=O)OC(C)(C)C)cc1)C(=O)OCc1ccccc1	?	.	.	?	?	.
O=C(CNS(=O)(=O)c1ccc(Cl)cc1)N1CCN(c2ccc(F)cc2)CC1	?	.	.	/	/	.
COc1cccc(Nc2ncc3ncc(=O)n(C[C@H]4CCCO4)c3n2)c1	/	/	/	11µM	.	/
O=C(O)c1ccc(S(=O)(=O)NCc2ccc3c(c2)OCO3)cc1	.	.	.	.	.	.
C=CCc1cccc(/C=N/NC(=O)c2ccccc2OC)c1O	.	?	?	1.3µM	0.5µM	.
O=C(NCc1ccc(F)cc1)C1CCCN1C(=O)Nc1cccc(F)c1 (stereo not drawn)	.	.	.	.	.[1.91 µM]	.
N#Cc1ccccc1NC(=O)CSC1=Nc2ccccc2C2CC=NN12 (stereo not drawn)	.	.	20µM	?	11µM	.
C/C(=N/NC(=O)c1ccco1)c1ccc(Br)s1	.	.	?	?	13µM	.
COc1ccccc1CNCC(=O)Nc1ccc(N(C)C)cc1	.	.	?	.	.	.
Cc1ccc(C)c(N2CCN(C(=O)C34CC5CC(C3)CC(n3nnc(C)n3)(C5)C4)CC2)c1	?	.	.	.	.	.
CC[C@]12c3[nH]c4cc(-c5ccco5)ccc4c3CCN1C(=O)[C@@H](CC(=O)NCCCn1ccnc1)C[C@@H]2C(=O)N1CCN(C(=O)c2ccco2)CC1	.	.	.	/	/	.
O=C(O)c1ccc2[nH]c3c(c2c1)CSCC3	.	.	?	.	.	.
CCOc1ccc(CCNC(=O)COC(=O)COc2ccc(C(C)=O)cc2)cc1OCC	.	.	.	/	/	.
CCCCNC(=S)N1CCN(C(c2ccccc2)c2ccccc2)CC1	?	.	?	?	3.2µM	.
SMILES	MCF10A rereplic	SW480 rereplic	BCR signal inh	Gal4-VP16 FLuc	RORg inh	Giardia kill
CN(C)C(=O)CSc1nc2ccc(C(=O)c3ccccc3)cc2[nH]1	.	?	.	.	.	.
O=c1c(-c2ccccc2)nc2cnc(N3CCNCC3)nc2n1Cc1ccc(F)cc1	/	/	/	.	.	/
COc1ccc(Cl)cc1C(=O)NNC(=O)CCNS(=O)(=O)c1ccccc1	.	.	.	/	/	.
Cc1ccccc1C(=O)NC(=S)N(C)CCc1ccccn1	.	.	?	?	7.1µM	.
Cc1nn(-c2ccccc2)c(N2CCCC2)c1/C=N/NC(=O)c1cc(-c2cccnc2)nc2ccccc12	13µM	?	.	?	.	.
O=[N+]([O-])c1cccc(-c2cn3ccccc3n2)c1	.	.	?	.	.	.
Cc1cc(C)cc(N2C(=O)C=CC2=O)c1	6.5µM	16µM	/	/	/	.

Screening data as filed in PubChem.
